# Inconclusive results are not listed. A number with no mark means an inactive call. Activity calls are given as the source filed them. The call rests on the fitted dose curve; in most records, active means well fitted curve in the direction sought with a large enough effect; inconclusive means small, poorly fitted or top-dose-only effect, or another doubt; inactive means no such curve, though single readings can be large; an effect the other way counts as inactive or inconclusive.
# How the values were obtained:
# [1] = target: Aldehyde dehydrogenase, mitochondrial (Homo sapiens) (UniProt P05091); assay: qHTS for Inhibitors of the Aldehyde Dehydrogenase Family (ALDH2) Primary screen (AID 2061308);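 further: plate controls were vehicle for no effect and reference inhibitor for full effect; nearly all actives have a fitted effect of over 55% in size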
# [2] = target: Retinaldehyde dehydrogenase 3 (Homo sapiens) (UniProt P47895); assay: qHTS for Inhibitors of the Aldehyde Dehydrogenase Family (ALDH1A3) Primary screen (AID 2061315);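 further: plate controls were DMSO vehicle for no effect and reference inhibitor for full effect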
# [3] = BET inhibitor-based combinations targeting novel dependencies in MECOM-rearranged (r) AML: MV-4-11 cell line (AID 2202233); further: nearly all actives have a fitted effect of over 45% in size; further: potency means the concentration at half of the fitted maximal effect
# Summary of the method: (§1)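 Cells at 500/well were exposed for 48 hr to MIPE v5.0 drugs as 11-point dose curves. Viability was read by CellTiter-Glo luminescence and normalized to DMSO and empty-well controls. Activity was expressed as AUC and per-cell-line Z-AUC.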
# [4] = BET inhibitor-based combinations targeting novel dependencies in MECOM-rearranged (r) AML: HNT-34 cell line (AID 2202234); further: nearly all actives have a fitted effect of over 35% in size; further: potency means the concentration at half of the fitted maximal effect
# Summary of the method: as §1
# [5] = BET inhibitor-based combinations targeting novel dependencies in MECOM-rearranged (r) AML: UCSD-AML1 cell line (AID 2202235); further: nearly all actives have a fitted effect of over 40% in size; further: potency means the concentration at half of the fitted maximal effect
# Summary of the method: as §1
# [6] = BET inhibitor-based combinations targeting novel dependencies in MECOM-rearranged (r) AML: AML-191 cell line (AID 2202236; further: nearly all actives have a fitted effect of over 35% in size; further: potency means the concentration at half of the fitted maximal effect)
# Summary of the method: (§2)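 AML cell lines seeded at 500 cells/well, treated with 11-point dose curves for 48 h. Viability by CellTiter-Glo luminescence, normalised to DMSO and empty wells; activity expressed as AUC and per-cell-line Z-transformed AUC.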
# [7] = BET inhibitor-based combinations targeting novel dependencies in MECOM-rearranged (r) AML: AML-194 cell line (AID 2202237; further: nearly all actives have a fitted effect of over 40% in size; further: potency means the concentration at half of the fitted maximal effect)
# Summary of the method: as §2
# [8] = BET inhibitor-based combinations targeting novel dependencies in MECOM-rearranged (r) AML: SET-2 cell line (AID 2202231); conditions: SET-2 AML cells viability, CellTiter-Glo luminescence, 48 h; viability: active compounds read low, concentration not given here; further: nearly all actives have a fitted effect of over 35% in size; further: potency means the concentration at half of the fitted maximal effect;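 on viability: plate controls were DMSO treated cells for no effect and wells without cells for full effect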
# Summary of the method: as §2
# [9] = BET inhibitor-based combinations targeting novel dependencies in MECOM-rearranged (r) AML: OCI-AML3 cell line (AID 2202232); conditions: Potency: OCI-AML3 viability; further: nearly all actives have a fitted effect of over 35% in size; further: potency means the concentration at half of the fitted maximal effect
# Summary of the method: as §2
# [10] = target: Retinaldehyde dehydrogenase 3 (Homo sapiens) (UniProt P47895); assay: qHTS for Inhibitors of the Aldehyde Dehydrogenase Family (ALDH1A3) Validation screen (AID 2061312); further: on the % scale 0 is the no-effect control and ±100 the full control effect; nearly all actives have a fitted effect of over 45% in size
smiles,measurement,setting,value
Nc1nc(Nc2ccc(S(N)(=O)=O)cc2)nn1C(=O)c1c(F)cccc1F,Potency,[1],inactive
same,Potency,[2],inactive
same,Potency,[3],1.66 µM (active)
same,Potency,[4],2.95 µM (active)
same,Potency,[5],2.09 µM (active)
same,Potency,[6],2.35 µM (active)
same,Potency,[7],3.72 µM (active)
NC1(Cc2ccc(Cl)cc2)CCN(c2ncnc3[nH]ccc23)CC1,Potency,[1],inactive
same,Potency,[2],inactive
same,Potency,[8],14.8 µM (active)
same,Potency,[9],6.61 µM (active)
same,Potency,[3],7.42 µM (active)
same,Potency,[5],5.25 µM (active)
COc1ccc2cc(-c3nc(-c4ccc(S(C)=O)cc4)[nH]c3-c3ccncc3)ccc2c1 (stereo unspecified),Potency,[1],inactive
same,Potency,[2],inactive
same,Potency,[5],inactive
COc1cc(N2CCC(N3CCN(C)CC3)CC2)ccc1Nc1ncc(Cl)c(Nc2ccccc2S(=O)(=O)C(C)C)n1,Potency,[1],inactive
same,Potency,[8],18.6 µM (active)
same,Potency,[9],2.63 µM (active)
same,Potency,[3],0.468 µM (active)
same,Potency,[4],16.6 µM (active)
same,Potency,[5],2.95 µM (active)
same,Potency,[6],10.5 µM (active)
Cc1cccc(Nc2nc(N[C@@H]3CCCC[C@H]3N)ncc2C(N)=O)c1,Potency,[1],inactive
same,Potency,[2],inactive
same,Potency,[8],29.5 µM (active)
same,Potency,[9],16.6 µM (active)
same,Potency,[3],2.63 µM (active)
same,Potency,[4],18.6 µM (active)
same,Potency,[6],18.6 µM (active)
same,Potency,[7],16.6 µM (active)
Cn1nccc1Nc1nccc(-c2ccn([C@H](CO)c3ccc(Cl)c(F)c3)c(=O)c2)n1,Potency,[1],inactive
same,Potency,[2],inactive
same,viability,[8],72.4%
same,Potency,[5],16.6 µM (active)
CC(C)c1nn(-c2c(Cl)cccc2Cl)c2nc(Cc3ccc(OCCO)cc3)[nH]c(=O)c12,Potency,[1],inactive
same,Potency,[2],inactive
same,Potency,[8],0.0417 µM (active)
same,Potency,[9],0.0742 µM (active)
same,Potency,[3],0.0417 µM (active)
same,Potency,[5],0.0417 µM (active)
same,Potency,[6],0.0295 µM (active)
same,Potency,[7],0.0468 µM (active)
C[C@@H](c1ccc2nccn2c1)n1nnc2ncc(-c3cnn(C)c3)nc21,Potency,[1],inactive
same,Potency,[2],inactive
same,Potency,[9],13.2 µM (active)
same,Potency,[5],inactive
same,Potency,[6],20.9 µM (active)
same,Potency,[7],inactive
CCN1CCC[C@@H]1CNC(=O)c1ccc2c(c1)NC(=O)c1cccc(C)c1S2,Potency,[1],inactive
same,Potency,[2],inactive
CCCO[C@@H]1O[C@H](CO)[C@@H](O)[C@H](O)[C@H]1O[C@@H]1OC[C@@H](O)[C@H](O)[C@H]1O,Potency,[1],inactive
same,Potency,[2],inactive
O=C(O)CCCCCC(=O)NN=C1CCCC1,Potency,[1],inactive
same,Potency,[2],inactive
same,viability,[8],108%
same,Potency,[9],inactive
same,Potency,[3],inactive
same,Potency,[4],inactive
same,Potency,[5],inactive
same,Potency,[6],inactive
same,Potency,[7],inactive
Nc1ncnc2c1c(-c1cccc(OCc3ccccc3)c1)cn2C1CC(CN2CCCC2)C1 (stereo unspecified),Potency,[1],inactive
same,Potency,[2],inactive
same,Potency,[3],2.63 µM (active)
same,Potency,[4],18.6 µM (active)
same,Potency,[6],20.9 µM (active)
CS(=O)(=O)N1CCc2c(-c3cnc(N)nc3)nc(N3CCOCC3)nc21,Potency,[1],inactive
same,Potency,[2],inactive
same,Potency,[3],4.68 µM (active)
same,Potency,[5],0.662 µM (active)
O=c1c(-c2ccc(O)cc2)coc2cc(O[C@@H]3O[C@H](CO)[C@H](O)[C@H](O)[C@H]3O)ccc12,Potency,[10],inactive
COc1cc(N2CCC(N(C)C)CC2)ccc1Nc1ncc(Cl)c(Nc2ccccc2P(C)(C)=O)n1,Potency,[1],inactive
same,Potency,[2],inactive
same,Potency,[8],6.61 µM (active)
same,Potency,[9],7.42 µM (active)
same,Potency,[3],0.0934 µM (active)
same,Potency,[4],2.63 µM (active)
same,Potency,[5],2.63 µM (active)
same,Potency,[6],9.34 µM (active)
same,Potency,[7],7.42 µM (active)
O=C(CCCCCCC(=O)Nc1ccc([C@H]2O[C@@H](CSc3nc(-c4ccccc4)c(-c4ccccc4)o3)C[C@@H](c3ccc(CO)cc3)O2)cc1)NO,Potency,[1],inactive
same,viability,[8],106%
same,Potency,[4],6.05 µM (active)
CC(=O)OCC(=O)[C@@]1(O)CC[C@H]2[C@@H]3CCC4=CC(=O)C=C[C@]4(C)[C@H]3[C@@H](O)C[C@@]21C,Potency,[1],inactive
same,Potency,[2],inactive
same,viability,[8],114%
same,Potency,[3],inactive
same,Potency,[5],inactive
same,Potency,[6],0.833 µM (active)
same,Potency,[7],0.372 µM (active)
